{
  "source": "PubChem BioAssay (NCATS)",
  "note": "A number with no mark means an inactive call. Active and inactive are the calls of the source. Calls come from the whole dose curve; as a rule, active = well fitted curve in the direction sought with a large enough effect; inactive = no such curve, though single readings can be large or run the other way.",
  "data": [
    {"target": "Alpha-galactosidase A (Homo sapiens) (UniProt P06280)", "sequence (P06280 whole entry, looked up)": "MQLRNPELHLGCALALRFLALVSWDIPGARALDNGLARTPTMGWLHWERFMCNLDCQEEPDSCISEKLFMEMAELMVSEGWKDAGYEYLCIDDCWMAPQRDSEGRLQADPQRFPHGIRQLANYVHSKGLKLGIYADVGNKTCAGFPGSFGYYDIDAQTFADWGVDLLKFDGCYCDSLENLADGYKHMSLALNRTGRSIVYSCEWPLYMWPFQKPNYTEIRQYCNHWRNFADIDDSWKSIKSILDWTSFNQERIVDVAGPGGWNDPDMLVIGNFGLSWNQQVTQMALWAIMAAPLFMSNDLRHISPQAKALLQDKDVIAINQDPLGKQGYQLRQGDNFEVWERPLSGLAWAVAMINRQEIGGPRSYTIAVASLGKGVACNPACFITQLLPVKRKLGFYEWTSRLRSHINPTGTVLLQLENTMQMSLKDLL", "test": "Counterscreen for Glucocerebrosidase Inhibitors: qHTS Assay for Human alpha-Galactosidase at pH 4.5 (AID 992); note: 0% is about no effect", "details": "purified enzyme, fluorogenic substrate; series mostly up to 76.9 µM; activity change, negative = inhibition: at the top concentration", "from_the_text": "NIH Chemical Genomics Center [NCGC]\nNIH Molecular Libraries Screening Centers Network [MLSCN]\nPI Name: Zheng, Wei [NIH]\nAlpha-galactosidase is a homodimeric glycoprotein that hydrolyzes the terminal alpha-galactosyl moieties from glycolipids and glycoproteins. Deficiency of this enzyme results in Fabry Disease with progressive accumulation of globotriaosylceramide and other glycosphingolipids in vascular endothelial cells that causes renal failure, myocardial infarction and stroke, and premature death in patients. It has reported that the improper folding and trafficking of alpha-galactosidase resulted from the genetic mutations may account for a significant numbers of Fabry patients. […] We optimized this alpha-galactosidase assay in 1536-well plate format for identifying the novel small molecule inhibitors with the structures other than the sugar analogs in order to develop the new pharmacological chaperones.\nNCGC Assay Protocol Summary:\nThis is a fluorogenic enzyme assay with 4-Methylumbelliferyl alpha-D-galactopyranoside as the substrate and human […] as the enzyme preparation. Upon the hydrolysis of this fluorogenic substrate, the resulting product, […]. 4-Methyllumbelliferone, can be excited at 365 nm and emits at 440 nm which can be detected by a standard fluorescence plate reader. Data were normalized to the controls for basal activity (without enzyme) and 100% activity (with enzyme). In the AC50 values were determined from concentration-response data modeled with the standard Hill equation.\nAssay buffer: 50 mM citric acid, 0.005% Tween-20, pH 4.5. (pH 4.5 is an optimal condition for this enzyme assay)\n1536-well assay protocol for the human alpha-galactosidase:\n(1) Add 2 ul/well of enzyme (2 nM final)\n(2) Add 23 nL compounds in DMSO solution. The final titration was 0.7 nM to 77 uM.\n(3) Add 1 ul of substrate (80 uM final)\n(4) Incubate at room temperature for 20 min.\n(5) Add 2 ul stop solution (1M NaOH and 1M Glycine mixture, pH 10)\n(6) Detect the assay plate in a ViewLux plate reader (PerkinElmer) with Ex=365 nm and Em=440nm.\nKeywords: Alpha-galactosidase, Fabry Disease, pharmacological chaperone, chaperone therapy, high throughput screening, alpha-galactosidase inhibitor, MLSMR, MLSCN, NIH Roadmap, qHTS and NCGC", "units": {"activity change, negative = inhibition": "%"}, "values": [
      {"smiles": "NCC(CC(=O)O)c1ccc(Cl)cc1", "note": "(configuration not stated)", "activity change, negative = inhibition": -1.28},
      {"smiles": "NCC1(CC(=O)O)CCCCC1", "activity change, negative = inhibition": -1.21},
      {"smiles": "Fc1ccc(C(OCCN2CCN(CCCc3ccccc3)CC2)c2ccc(F)cc2)cc1", "activity change, negative = inhibition": -10.4},
      {"smiles": "N#CC(C#N)=Cc1ccc(O)c(O)c1", "activity change, negative = inhibition": -0.911},
      {"smiles": "Nc1ccncc1", "activity change, negative = inhibition": -0.967},
      {"smiles": "CCCN1CCC[C@@H]2Cc3nc(N)ncc3C[C@H]21", "activity change, negative = inhibition": -1.16},
      {"smiles": "Cc1cccc(C)c1NC1=NCCCS1", "activity change, negative = inhibition": 0.247},
      {"smiles": "CCn1cc(C(=O)O)c(=O)c2ccc(C)nc21", "activity change, negative = inhibition": 1.31},
      {"smiles": "O=c1[nH]c2ccccc2n1CCCN1CCC(n2c(=O)[nH]c3cc(Cl)ccc32)CC1", "activity change, negative = inhibition": -2.89},
      {"smiles": "CNCC(O)c1ccc(O)cc1", "note": "(configuration not stated)", "activity change, negative = inhibition": 1.15},
      {"smiles": "CC(=O)[C@H]1CC[C@H]2[C@@H]3CC[C@H]4C[C@H](O)CC[C@]4(C)[C@H]3C(=O)C[C@]12C", "activity change, negative = inhibition": 1.21},
      {"smiles": "CN1C[C@H](CNC(=O)OCc2ccccc2)C[C@@H]2c3cccc4c3c(cn4C)C[C@H]21", "activity change, negative = inhibition": 0.365},
      {"smiles": "NN=C(N)N", "outcome": "inactive"},
      {"smiles": "O=c1[nH]c2ccccc2n1C1CCN(CCCC(c2ccc(F)cc2)c2ccc(F)cc2)CC1", "activity change, negative = inhibition": -15.7},
      {"smiles": "Cc1ccc(S(=O)(=O)N[C@@H](CCCCN)C(=O)CCl)cc1", "activity change, negative = inhibition": 0.925},
      {"smiles": "CCCN1CCC[C@@H]2Cc3[nH]ncc3C[C@H]21", "outcome": "inactive"},
      {"smiles": "c1ccc(C2CC2)c(OCC2=NCCN2)c1", "activity change, negative = inhibition": 2.15},
      {"smiles": "Cc1ncc(CNC(=O)N(CCCl)N=O)c(N)n1", "activity change, negative = inhibition": -1.92},
      {"smiles": "N[C@@H]1C[C@H]1c1ccccc1", "activity change, negative = inhibition": -0.387},
      {"smiles": "COc1ccccc1N1CCNCC1", "activity change, negative = inhibition": 2.71},
      {"smiles": "Clc1cccc(N2CCNCC2)c1", "activity change, negative = inhibition": -2.63},
      {"smiles": "CCCC(C)(COC(N)=O)COC(=O)NC(C)C", "note": "(configuration not stated)", "activity change, negative = inhibition": -1.32}
    ]}
  ]
}
